Bioassay records as filed in PubChem BioAssay.
The list is not random: actives were taken first. Their share in the collection is about 2.2%.
HDAC3 inh = HDAC3 deacetylase inhibitors, primary screen, biochemical, fluorescence, cell-free homogeneous; Histone deacetylase 3 (Homo sapiens), O15379; AID 2718, 2010; recombinant HDAC3, fluorogenic peptide/trypsin coupled; inhibition, % at 8.3 µM; actives 0.15% (n = 320,000); in the data active means inhibition above about 26%, passing the limit was not always enough; inconclusive means no clear call, values can overlap the other calls
PHOSPHO1 inh = PubChem AID 1565; recombinant PHOSPHO1, absorbance phosphatase assay; actives 1.1% (n = 290,000); inhibition, % at 13.3 µM; Phosphoethanolamine/phosphocholine phosphatase (Homo sapiens), Q8TCT1; in the data active means inhibition above about 60%
Target sequence (Q8TCT1 whole entry, looked up): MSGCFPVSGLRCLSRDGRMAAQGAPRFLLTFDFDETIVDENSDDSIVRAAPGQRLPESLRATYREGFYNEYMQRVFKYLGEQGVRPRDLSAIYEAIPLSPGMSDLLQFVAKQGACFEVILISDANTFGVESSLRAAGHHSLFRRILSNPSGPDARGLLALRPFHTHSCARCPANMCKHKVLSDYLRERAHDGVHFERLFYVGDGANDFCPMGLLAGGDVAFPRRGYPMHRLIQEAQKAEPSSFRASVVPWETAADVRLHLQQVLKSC
SUMO Mot1 rescue = yeast Mot1-301 growth rescue at high temperature, primary screen, SUMOylation pathway inhibitor project, S. cerevisiae, ATP luminescence, 38.5C; S. cerevisiae Mot1-301 growth rescue; percent above DMSO median, 100 means doubled; growth rescue, % at 18.8 µM; actives 1% (n = 320,000);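 active means every valid replicate shows activation above 250% relative to neutral control wells; inactive means the rest, any valid replicate at or below 250%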;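 further: OY570 slx delta 5 strain wells were the positive control but not used for scaling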
p-CIP stab down = p/CIP-EGFP fusion destabilizers, primary screen, fluorescence, F442A cells | 16 h | decrease of EGFP signal, % at 10 µM | actives 0.01% (n = 290,000);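 active means EGFP signal decrease of at least 30% at 10 µM or well 3 SD below plate mean, unless failing retest; inactive means the rest, including hits failing retest or dose response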
PvdQ acylase = P. aeruginosa PvdQ acylase inhibitors, primary screen, biochemical, fluorescence, plate reader and imaging, single point; purified PvdQ acylase; PvdQ acylase [Pseudomonas aeruginosa LESB58]; actives 0.063% (n = 340,000); inhibition, % at 10 µM; AID 488965, 2010; in the data active means inhibition above about 30%, passing the limit was not always enough; inconclusive means no clear call, values can overlap the other calls;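 further: 0% = vehicle neutral wells and 100% = reference inhibitor wells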
GASC-1 inh = inhibitors of GASC-1 histone demethylase, primary screen, biochemical, fluorescence, DELFIA europium | actives 0.069% (n = 330,000) | GST-JMJD2C(1-420) H3K9me3 demethylation | inhibition, % at 2.35 µM;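 active means more than half of a compound's replicate wells show inhibition beyond 50%, single wells judged on their own value; inconclusive means some, but no more than half, of replicates pass 50% inhibition; inactive means no replicate passes 50% inhibition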;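 further: signal counts dimethyl H3K9 product captured on neutravidin plate; 0% = median of DMSO wells and 100% = 0.3 times that DMSO median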
Target sequence (Q9H3R0 1-420 limits assumed): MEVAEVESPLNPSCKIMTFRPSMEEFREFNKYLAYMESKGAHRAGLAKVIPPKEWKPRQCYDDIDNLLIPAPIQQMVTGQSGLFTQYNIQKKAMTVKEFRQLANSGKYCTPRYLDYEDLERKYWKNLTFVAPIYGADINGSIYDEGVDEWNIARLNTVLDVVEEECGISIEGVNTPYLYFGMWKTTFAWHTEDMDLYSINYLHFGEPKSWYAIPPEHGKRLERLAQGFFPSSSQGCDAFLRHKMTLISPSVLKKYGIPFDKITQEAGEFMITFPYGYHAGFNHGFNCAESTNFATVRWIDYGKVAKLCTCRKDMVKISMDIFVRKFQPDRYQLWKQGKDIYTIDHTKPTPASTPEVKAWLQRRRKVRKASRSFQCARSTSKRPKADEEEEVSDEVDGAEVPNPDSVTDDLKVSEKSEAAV
Mot1 SUMO dose = growth restoration of Mot1-301 yeast on galactose, dose response, SUMO pathway inhibitor project, whole organism, S. cerevisiae, ATP luminescence, cherry-picked samples. growth activity, percent, % at 42 µM. AID 493004, 2010. shares compounds with SUMO Mot1 rescue. 2,300 tested, under 10 active. S. cerevisiae Mot1-301 galactose growth, 24 h; -100 = growth of slx-deleted rescue strain;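 active means Signal drops as the depositor expects, and the fitted half-maximal dose is no more than ten times the top valid tested dose; inconclusive means Poor fit, or a flat curve whose signal drops by 30% to 70%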;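 further: more negative values mean stronger growth rescue toward the control strain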
Starred values were filed as active, the others as inactive; ? = inconclusive; / = no result given; + = active, no number; [ ] = remark or other dose.

SMILES | HDAC3 inh | PHOSPHO1 inh | SUMO Mot1 rescue | p-CIP stab down | PvdQ acylase | GASC-1 inh | Mot1 SUMO dose
O=C(COC(=O)C1CC(=O)N(Cc2ccccc2)C1)Nc1ccc(Cl)cc1F (stereo not drawn) | 0 | 37 | -13 | -18 | -16 | 19 | /
COc1ccc(Cl)cc1Nc1nc(-c2sc(NC(=O)c3ccco3)nc2C)cs1 | 1 | -109 | 4 | -6 | -5 | 19 | /
COc1ccccc1CNC(=O)CN(c1ccc(C)cc1)S(=O)(=O)c1c(C)n[nH]c1C | 1 | 24 | 912* | 3 | 2 | 8 | -1
CN(C)CCCN(Cc1ccccc1)C(=S)Nc1ccc(F)c(Cl)c1 | -2 | 16 | 608* | -3 | 8 | 1 | 0
CC(=O)NC(Cc1c[nH]c2ccccc12)C(=O)OCC(=O)Nc1ccc2c(c1)OCO2 (stereo not drawn) | 3 | 18 | 40 | -6 | -4 | 27 | /
COc1ccc(N2C(=O)CSC2c2ccc([N+](=O)[O-])cc2)cc1 (stereo not drawn) | -1 | 36 | 580* | -8 | -15 | -12 | 1
COC(=O)c1cccc(NC(=O)c2cccnc2)c1 | -4 | 28 | + | -4 | -1 | 6 | 0
CC(C)(C)NC(=O)CN(C(=O)CCC(=O)Nc1nccs1)c1ccc2c(c1)OCCO2 | -4 | 11 | 543* | -12 | -13 | 1 | 0
c1ccc2c(c1)CCCN2Cc1nnnn1CC1CCCO1 (stereo not drawn) | 9 | -4 | -8 | -4 | -6 | -2 | /
O=c1cnc2ccccc2n1Cc1ccccc1C(F)(F)F | 1 | -120 | 515* | -6 | 26 | -13 | 0
O=C(Cc1ccccc1)N1CCCC1c1ccccc1 (stereo not drawn) | -4 | -6 | + | -3 | -9 | -1 | 0
CCNCc1nc2cc(Cl)ccc2c(=O)[nH]1 | -3 | -15 | 831* | 3 | -2 | -26 | 0
S=c1[nH]nc(-c2ccccn2)n1/N=C/c1ccccc1 | 9 | 42 | 369* | 1 | -6 | 1 | 0
O=C(CN1C(=O)NC2(CCCC2)C1=O)Nc1nc2ccccc2[nH]1 | 1 | / | 553* | / | -7 | 4 | 0
CN(C)S(=O)(=O)c1cc(NC(=O)COC(=O)CC2Sc3ccccc3NC2=O)ccc1Cl (stereo not drawn) | -1 | / | -7 | / | 1 | -9 | /
Oc1cnc2ccccc2c1CN1CCOCC1 | -15 | 6 | -12 | -24 | 1 | -1 | /
O=C(CCc1nc2sc3c(c2c(=O)[nH]1)CCCC3)N1CCN(c2ccccc2)CC1 | 1 | / | 772* | / | 4 | -9 | 0
CCCc1cc(=O)[nH]c2nnc(SCC(=O)NC3CCCCC3)n12 | -15 | / | -9 | / | 0 | 10 | /
CCC1CCCCN1C(=O)COC(=O)COc1ccc(Br)cc1 (stereo not drawn) | 1 | / | 16 | / | -1 | 1 | /
Cc1c(NC(C)c2cc(Cl)ccc2O)c(=O)n(-c2ccccc2)n1C (stereo not drawn) | 1 | 9 | 455* | -11 | 1 | 10 | 1
CCOC(=O)C1CCN(S(=O)(=O)c2ccc3c(c2)CCN3C(=O)C2CCC2)CC1 | -6 | 17 | 7 | -17 | -7 | 160 | /
Cc1ccc(N(C(=O)Cn2nnc(-c3ccccc3F)n2)C(C(=O)NC2CCCC2)c2ccncc2)cc1 (stereo not drawn) | -2 | 17 | 214 | 9 | 0 | -6 | /
Cc1ccc(C(=O)NCC(=O)Nc2ccc3c(c2)OCCO3)cc1 | -3 | / | 580* | / | -26 | -15 | 0[21 µM]
CCOC(=O)CNC(=O)Cn1cnc2c(nnn2-c2ccccc2)c1=O | 2 | 15 | 6 | 0 | -9 | 0 | /
O=C1Cc2cc(S(=O)(=O)NCc3ccc(F)cc3)ccc2N1 | 3 | / | 1 | / | -7 | 4 | /
SMILES | HDAC3 inh | PHOSPHO1 inh | SUMO Mot1 rescue | p-CIP stab down | PvdQ acylase | GASC-1 inh | Mot1 SUMO dose
O=C(CN1c2ccccc2Sc2ccccc21)N/N=C/c1ccc(Cl)cc1Cl | 2 | 22 | 453* | -2 | -2 | -4 | 1[21 µM]
Cc1cccc(OCCN2CSC(=S)N(C)C2)c1 | 6 | 4 | 372* | -7 | -16 | 4 | 0
CC1(OC(=O)C2CCCC2)C(=O)C=C2C=C(c3ccsc3)N(C(CO)CO)C=C2C1=O (stereo not drawn) | 6 | 9 | -4 | 4 | 16 | -1 | /
COc1ccc(/C=C/C(=O)NC(=S)Nc2ccccn2)cc1 | 0 | -56 | 900* | -10 | -1 | -2 | 0
CC1CC(c2ccccc2)NS(=O)(=O)O1 (stereo not drawn) | -7 | 4 | 518* | -5 | -2 | -7 | 0
Clc1ccc(N=c2ssnc2Cl)nc1 | 14 | 92* | 655* | -21 | -11 | 54* | 0
O=C1CC(O)(C(F)(F)F)Oc2c1ccc1ccccc21 (stereo not drawn) | -4 | -8 | -12 | 1 | -2 | -13 | /
COC(=O)c1ccsc1NS(=O)(=O)c1ccccc1 | -1 | 19 | 60 | 2 | -8 | 0 | /
COc1cc(OC)c(NC(=O)CNC(=O)Cn2ccc3ccccc3c2=O)cc1Cl | -3 | 23 | 80 | -8 | -6 | -3 | /
COc1ccc(CN(CC2CCCO2)C(=O)c2cc3sccc3n2C)c(OC)c1 (stereo not drawn) | -8 | 37 | 292 | -7 | 8 | 2 | /
Cc1ccc(-c2csc(C3=C(O)CN(NC(=O)c4ccco4)C3=N)n2)cc1 | -1 | 2 | 375* | -19 | -1 | 1 | 0
CCCOC(=O)c1c(NC(=O)/C=C/c2cnn(C)c2C)sc(C(=O)OC)c1C | 1 | 4 | + | -5 | -17 | 3 | 0
O=C(Nc1ccc(OC(F)(F)F)cc1)c1ccc2ccccc2n1 | -3 | 20 | 645* | 1 | -2 | 8 | -1
Cc1ccc(C)c(NC(NC(=O)c2ccccn2)C(Cl)(Cl)Cl)c1 (stereo not drawn) | -4 | -3 | 982* | 2 | 10 | -3 | 0
COc1ccc(CNC(=O)CCCn2ncn3c(cc4occc43)c2=O)cc1 | 5 | 43 | -1 | -1 | -5 | -9 | /
NS(=O)(=O)c1ccc(CCNC(=O)CN2CCN(c3ccc(F)cc3)CC2)cc1 | 5 | 0 | 650* | 4 | -14 | 6 | 1
CCOC(=O)c1c(C)n(C)c2cc(-c3ccc(C)cc3)c(O)cc12 | -5 | 7 | 645* | -4 | -5 | -6 | 0
Cc1onc(-c2ccccc2)c1C(=O)N/N=C/C=C/c1ccccc1 | -2 | 34 | 382* | -4 | -8 | -6 | 2
